Source: the supplement of paper PMC10105736
Unmarked numbers belong to inactive results.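 The calls were made as follows: active = MAPPIT score above the 99th percentile of random reference set scores in the same batch; inactive = at or below it.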

B1: CG5902 (protein)
chain: MSNSHYNNYQQQQPHSSNGDPEYQHQQMVHQPQRFSNGHGMKTVAVPDMCLFCFEVLDCELNNVDGPSVPVFSNDAYPLFVTWKIGRDKRLRGCIGTFSAMELHHGLREYALTSAFKDSRFAPISRDELPRLTVSVSILQNFEEAQGHLDWQLGVHGIRIEFLTERGCKRTATYLPQVATEQGWDQLQTIDSLLRKGGYRAAITPETRKSIKLTRYRSQEIQMHYKEYREYQERRAQFGKVQC
B2: nAChRbeta1 (protein)
chain: MESSCKSWLLCSILVLVAFSLVSASEDEERLVRDLFRGYNKLIRPVQNMTQKVGVRFGLAFVQLINVNEKNQVMKSNVWLRLVWYDYQLQWDEADYGGIGVLRLPPDKVWKPDIVLFNNADGNYEVRYKSNVLIYPTGEVLWVPPAIYQSSCTIDVTYFPFDQQTCIMKFGSWTFNGDQVSLALYNNKNFVDLSDYWKSGTWDIIEVPAYLNVYEGDSNHPTETDITFYIIIRRKTLFYTVNLILPTVLISFLCVLVFYLPAEAGEKVTLGISILLSLVVFLLLVSKILPPTSLVLPLIAKYLLFTFIMNTVSILVTVIIINWNFRGPRTHRMPMYIRSIFLHYLPAFLFMKRPRKTRLRWMMEMPGMSMPAHPHPSYGSPAELPKHISAIGGKQSKMEVMELSDLHHPNCKINRKVNSGGELGLGDGCRRESESSDSILLSPEASKATEAVEFIAEHLRNEDLYIQTREDWKYVAMVIDRLQLYIFFIVTTAGTVGILMDAPHIFEYVDQDRIIEIYRGK

Key:
Assay in all cases: MAPPIT interaction score (arbitrary units); higher = stronger binary interaction signal, active = hit call of the paper
[1] = target: trbd; details: MAPPIT configuration: N-N; pair source set: screen_1
Experimental: (§1)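 MAPPIT in HEK293T cells: Drosophila bait and prey ORFs (from the FlyBi ORF collection) were co-transfected in quadruplicate, with two wells stimulated by erythropoietin. Interaction-dependent JAK-STAT activation was read out with a STAT-responsive firefly luciferase reporter. Positive calls use the 99th percentile of random reference set (RRS) scores within each batch […]. Batches Dvs01 and Dvs02 used the N-N configuration and Dvs04 the N-C configuration. Pairs come from FlyBi screens, CuraGen, DPiM, Finley Y2H, Lit-BM-16, Lit-BS-16 and RRS.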

[2] = target: CG14767; details: pair source set: RRS
Experimental: as §1

[3] = target: CG30472; details: MAPPIT configuration: N-N; pair source set: RRS
Experimental: as §1
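Also: HEK293T cells with Epo stimulation, STAT-responsive firefly luciferase reporter, fold induction versus unstimulated cells divided by the larger fold induction of two negative controls lacking either bait or prey.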

| Binder | MAPPIT interaction score [1] | MAPPIT interaction score ([2]; MAPPIT configuration: N-C) | MAPPIT interaction score ([2]; MAPPIT configuration: N-N) | MAPPIT interaction score [3] |
| --- | --- | --- | --- | --- |
| B1 | 2.52 (active) |  |  |  |
| B2 |  | 0.324 | 0.0737 | -0.0464 |
